Screening results as filed in PubChem.
TDP1 inh: inhibitors of human tyrosyl-DNA phosphodiesterase TDP1; recombinant TDP1, AlphaScreen DNA substrate cleavage; Potency, µM (series often up to 130 µM), actives largely listed as inhibitors; 0.28% of 350,000 active; AID 485290; note: nearly all actives have a fitted effect of over 40% in size
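Recombinant human Tdp1 (E. coli-expressed, 1 nM final) preincubated with compounds 15 min at room temperature, then 5'-biotin/3'-phosphotyrosine-FITC DNA substrate (15 nM final) added for 5 min. AlphaScreen beads (10 ug/ml final) added 10 min; cleavage lowers signal.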
FEN1 inhibitor: human FEN1 inhibition | P39748 | Recombinant FEN1 flap cleavage, fluorescence, 15 min | Potency, µM (series often up to 114 µM), hits mostly inhibitors | 0.35% of 390,000 active | AID 588795; note: nearly all actives have a fitted effect of over 65% in size
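With each library titrated from low to high concentration, compounds met 10 nM FEN1 for 15 min at room temperature before 50 nM substrate was added; readings at 0 and 15 min fed four-parameter Hill curve fits.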
POLI inh: blocks human DNA polymerase iota activity; Q9UNA4; Pol iota fluorescent replication assay, 10 min; Potency, µM (series often up to 115 µM), usual class: inhibitors; 1% of 390,000 active
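Pol iota at 10 nM preincubated 15 min with compounds at room temperature; reaction started with fluorescent substrate, 50 nM final. Fluorescence read kinetically at 0 and 10 min; buffer-only wells as negative control.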
Pol kappa inh-1: DNA polymerase kappa (human) inhibition. Potency, µM (titrated, usually from 107 µM), most hits filed as inhibitors. Q9UBT6. 0.53% of 400,000 active. purified Pol kappa, fluorescent DNA synthesis assay, 10 min. AID 588579
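50 nM final substrate added after 15 min RT preincubation of 10 nM Pol kappa with compound; fluorescence read at 0 and 10 min.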
POLB inh: inhibitors of human DNA polymerase beta. P06746. Pol beta primer extension/strand displacement, fluorescence kinetic. Potency, µM (doses to about 114 µM), hits mostly inhibitors. 1.3% of 340,000 active. AID 485314
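Kinetic readout of DNA synthesis with strand displacement by Pol beta. Compound and 10 nM enzyme sit 15 min at room temperature; 50 nM substrate starts the reaction, read immediately and at 10 min.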
Pol eta inh-1: inhibitors of human DNA polymerase eta | AID 588591 | Q9Y253 | Potency, µM (highest dose often 114 µM), most hits filed as inhibitors | 1.2% of 390,000 active | recombinant Pol eta, fluorescent DNA replication assay
Target sequence (Q9Y253 whole entry, looked up): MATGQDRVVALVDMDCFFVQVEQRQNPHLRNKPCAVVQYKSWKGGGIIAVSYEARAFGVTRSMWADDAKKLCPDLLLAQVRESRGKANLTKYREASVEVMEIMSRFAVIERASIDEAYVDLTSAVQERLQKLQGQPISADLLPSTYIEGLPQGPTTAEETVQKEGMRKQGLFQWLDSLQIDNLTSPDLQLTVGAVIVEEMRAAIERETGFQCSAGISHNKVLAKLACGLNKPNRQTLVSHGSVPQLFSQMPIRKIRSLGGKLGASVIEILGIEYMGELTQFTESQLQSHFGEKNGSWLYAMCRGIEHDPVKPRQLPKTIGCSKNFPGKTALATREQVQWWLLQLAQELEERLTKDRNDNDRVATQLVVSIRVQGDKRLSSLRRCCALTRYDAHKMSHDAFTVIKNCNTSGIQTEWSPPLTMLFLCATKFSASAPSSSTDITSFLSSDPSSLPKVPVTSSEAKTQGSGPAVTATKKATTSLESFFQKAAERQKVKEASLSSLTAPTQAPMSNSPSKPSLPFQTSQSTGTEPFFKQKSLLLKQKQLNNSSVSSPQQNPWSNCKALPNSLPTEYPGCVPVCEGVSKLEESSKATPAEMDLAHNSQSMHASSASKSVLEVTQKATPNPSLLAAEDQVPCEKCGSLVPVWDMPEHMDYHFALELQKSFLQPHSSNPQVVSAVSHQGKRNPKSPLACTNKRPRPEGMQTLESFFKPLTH
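Pol eta (10 nM) was preincubated with compounds for 15 min at room temperature, after which fluorescent replication substrate (50 nM final) was added to start the reaction. Fluorescence was read kinetically at 0 and 10 min.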
GALK confirm: galactokinase (human) inhibition, confirmation. AID 2015. 70% of 150 active. Potency, µM (highest dose often 115 µM), most hits filed as inhibitors. shares compounds with Pol eta inh-1. purified GALK, Kinase-Glo ATP depletion luminescence
Redox cycling: generates H2O2 by redox cycling, flagging GALK artifacts; shares compounds with Pol eta inh-1; 40% of 150 active; Phenol red-HRP H2O2 redox cycling, absorbance 600 nm; Potency, µM (titrated, usually from 115 µM), hits mostly inhibitors; AID 2035
HEK293 viability: HEK-293 cytotoxicity, GALK inhibitor secondary. HEK-293 viability, ATP luminescence (CellTiter-Glo), 24/48 h. AID 2547. Potency, µM (doses to about 46.1 µM), usual class: inhibitors. shares compounds with Pol eta inh-1. 10% of 170 active
Pol kappa inh-2: Pol kappa (human) inhibition, cherry-pick confirmation | shares compounds with Pol eta inh-1 | purified Pol-kappa, fluorescent strand-displacement substrate | Potency, µM, actives largely listed as inhibitors | 76% of 920 active | AID 720501
Pol eta inh-2: confirmation of human DNA polymerase eta inhibitors; shares compounds with Pol eta inh-1; Pol eta primer extension, TAMRA/BHQ fluorescence, 10 min; Potency, µM, actives largely listed as inhibitors; 64% of 2,600 active; AID 720502
Numbers stand for hits; i = inactive; ? = inconclusive; nt = not tested or not shown; [ ] = another dose, or the depositor's remark. An excerpt weighted towards active compounds, which were near 2.4% of everything screened. Calls come from the whole dose curve; as a rule, active = well fitted curve in the direction sought with a large enough effect; inconclusive = small, poorly fitted or top-dose-only effect, or another doubt; inactive = no such curve, though single readings can be large; an effect the other way counts as inactive or inconclusive.

SMILES	TDP1 inh	FEN1 inhibitor	POLI inh	Pol kappa inh-1	POLB inh	Pol eta inh-1	Pol eta inh-2	others
O=C1/C(=C/c2ccccc2)Oc2ccccc21	i[21 µM]	nt	nt	nt	nt	nt	nt
Nc1ccc(N)c([N+](=O)[O-])c1	i	nt	nt	nt	nt	nt	nt
COc1ccccc1/C=C1\S/C(=N/NC(=O)c2cccc(Br)c2)NC1=O	i	i	i	i	i	40µM	?
COc1ccc(/C=N/NC(=O)c2cc3c(ccc4ccccc43)o2)cc1OC	i	i	i	i	i	i	nt
Cc1ccc(S(=O)(=O)NC(=O)c2ccc(-c3ccc(C)c4ccccc34)o2)cc1	i	i	?	?	?	32µM	?
COc1ccc(C=C2SC(=S)NC2=O)cc1	nt	i	i	i	nt	i	nt
CCOC(=O)c1c(N2C(=O)Nc3ccccc3N2O)n[nH]c1-c1cccc(Cl)c1	i	i	i	i	i	i	nt
CCOCCCN(Cc1ccco1)S(=O)(=O)c1cc2c(cc1Cl)NC(=O)CO2	i	i	?	i	?	79.4µM	?	Pol kappa inh-2=?
CCOC(=O)c1c(C)n(C)c2ccc(OC(=O)c3ccc([N+](=O)[O-])cc3)cc12	i	i	i	i	i	i	nt
Cc1ccc(-c2csc(NC(=O)/C=C/c3ccco3)c2C(=O)O)cc1	nt	i	?	50µM	28µM	28µM	?
O=C(O)COc1ccccc1/C=C1\SC(=S)N(/N=C/c2ccccc2O)C1=O	?	i	?	i	i	22µM	48	Pol kappa inh-2=75
Cc1ccn2c(=O)nc(SCC(=O)NCc3ccco3)nc2c1	nt	i	?	i	nt	?	nt
CC1=NOC(=O)/C1=C\c1ccc(-c2ccc(Br)cc2)o1	i	?	?	i	32µM	20µM	85
CCOC(=O)Cc1csc(NC(=O)NC2(C(F)(F)F)Oc3cc(Cl)c(Cl)cc3O2)n1	i	i	i	20µM	i	i	nt	Pol kappa inh-2=11
O=C(CNC(=O)c1ccncc1)OC(C(=O)Nc1cc(C(F)(F)F)ccc1Cl)c1ccccc1 (stereo not given)	i	nt	nt	nt	nt	nt	nt
Cc1cccc(NC(=O)Cn2c(=O)oc3cc(S(=O)(=O)NCc4ccccc4)ccc32)c1	i	i	?	i	?	i	nt
O=C(/C=C/c1ccccc1)Nc1sc2c(c1C(=O)O)CCC2	i	i	?	?	i	i	nt
CCN1C(=O)/C(=C\c2ccc(-c3ccc([N+](=O)[O-])cc3OC)o2)SC1=Nc1cccc(C(=O)O)c1	i	?	?	i	?	28µM	76
CC(=O)c1ccc(N2CCN(C(=O)COc3ccc4ccccc4c3)CC2)cc1	nt	nt	nt	nt	nt	i	nt
Cc1nnc(SCC2=C(C(=O)O)N3C(=O)C(NC(=O)COc4ccc(F)cc4)C3SC2)s1 (stereo not given)	i	i	20µM	50µM	nt	4µM	30	Pol kappa inh-2=9.5
COc1cc(/C=N/NC(=O)c2c(C)nnn2-c2nonc2N)ccc1O	i	i	?	i	i	i	nt
C=CCOc1ccc(C(c2c(C(=O)O)[nH]c3ccccc23)c2c(C(=O)O)[nH]c3ccccc23)cc1	nt	i	17.8µM	79.4µM	20µM	31.6µM	?	Pol kappa inh-2=?
O=C(COC(=O)c1cccs1)NCc1ccccc1	i	i	i	i	i	i	nt
NCC(=O)N[C@@H](CCCN=C(N)N)C(=O)NCC(=O)N[C@@H](CC(=O)O)C(=O)N[C@@H](CC(N)=O)C(=O)N1CC[C@@H](C(=O)O)C1	i	nt	nt	i	nt	nt	nt
COc1ccc(-c2ccc(CN3C(C)C(=O)N(Cc4cn(CCC5OCCO5)nn4)CCS3(=O)=O)cc2)cc1 (stereo not given)	nt	nt	nt	nt	nt	28µM	?	Pol kappa inh-2=?
SMILES	TDP1 inh	FEN1 inhibitor	POLI inh	Pol kappa inh-1	POLB inh	Pol eta inh-1	Pol eta inh-2	others
CN(C)C(=O)COc1ccccc1C(=O)OCC(=O)N(CCC#N)c1ccccc1	nt	i	i	i	nt	nt	nt
Cn1nnnc1SCCCNCc1ccccc1OCc1ccccc1Cl	i	i	i	i	i	i	nt
Cc1cc(NC(=O)c2cc([N+](=O)[O-])cc([N+](=O)[O-])c2C)no1	i	i	56.2µM	?	?	31.6µM	?
CC(=O)N1CCc2c(sc3c2c(=O)n(CCc2ccccc2)c(=O)n3Cc2ccccc2C)C1	i	i	i	i	?	i	nt
O=C(O)c1ccc2nc(-c3cc4cc(F)ccc4oc3=O)[nH]c2c1	nt	i	?	i	35µM	35µM	60
COC(C)(C)[C@H](O)COc1c2ccoc2cc2oc(=O)ccc12	i	i	i	i	i	i	nt
CC(=O)c1ccc(N2CCN(C(=O)CCS(=O)(=O)c3ccc4c(c3)oc(=O)n4C)CC2)cc1	i	i	i	i	i	i	nt
CC(C)Sc1ncc(Cl)c(C(=O)N(Cc2ccc(N(C)C)cc2)C2CCS(=O)(=O)C2)n1 (stereo not given)	i	i	?	i	?	79µM	?	Pol kappa inh-2=?
Cc1ccc(S(=O)(=O)CCC(=O)Nc2ccc(Br)cc2C)cc1	i	i	i	i	i	i	nt
Nc1ccc(N)c(Cl)c1	i	nt	nt	nt	nt	nt	nt
O=C(O)CCc1ccc(-c2ccc(Cl)cc2)n1CCC(=O)O	i	i	i	i	i	?	nt
c1ccc2c(c1)OCC(c1nnc3sc(-c4cnccn4)nn13)O2 (stereo not given)	i	i	?	i	i	89µM	?
Cc1ccc2c(/C=C/c3ccc(N(C)C)cc3)ccnc2c1C	nt	i	i	i	nt	nt	nt
O=C(COc1ccccc1/C=C\c1[nH]c(=O)[nH]c(=O)c1[N+](=O)[O-])Nc1ccccc1	i	i	20µM	i	i	22.4µM	75.7	GALK confirm=37.5µM;Redox cycling=i;HEK293 viability=i
COc1cccc(NC(=O)CCc2nc3c(C)nn(-c4ccc(C)cc4)c3n(C)c2=O)c1	i	i	i	i	i	i	nt
O=c1c2ccccc2[nH]c2ccc(O)cc12	40µM	?	?	79µM	18µM	18µM	54
Cc1ccc(-n2c3nc(=O)[nH]c(=O)c-3cc3cc([N+](=O)[O-])ccc32)cc1C	i	?	i	i	i	20µM	?
